Shown are actives, neighbours in structure and some others; about 4% of the full set was active somewhere.
Mdm2 MdmX PPI = inhibitors of human Mdm2-MdmX association, primary screen, cell-based, luminescence, split luciferase, SaOS-2, uHTS; Protein Mdm4 (Homo sapiens) + E3 ubiquitin-protein ligase Mdm2 (Homo sapiens), …; SaOS-2 split-luciferase Mdm2/MdmX complementation; inhibition, % at 8 µM; 3% of 330,000 active; AID 485346, 2010;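 active = inhibition of at least 50% at 8 µM in the primary screen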
Target sequence (O15151 whole entry, looked up): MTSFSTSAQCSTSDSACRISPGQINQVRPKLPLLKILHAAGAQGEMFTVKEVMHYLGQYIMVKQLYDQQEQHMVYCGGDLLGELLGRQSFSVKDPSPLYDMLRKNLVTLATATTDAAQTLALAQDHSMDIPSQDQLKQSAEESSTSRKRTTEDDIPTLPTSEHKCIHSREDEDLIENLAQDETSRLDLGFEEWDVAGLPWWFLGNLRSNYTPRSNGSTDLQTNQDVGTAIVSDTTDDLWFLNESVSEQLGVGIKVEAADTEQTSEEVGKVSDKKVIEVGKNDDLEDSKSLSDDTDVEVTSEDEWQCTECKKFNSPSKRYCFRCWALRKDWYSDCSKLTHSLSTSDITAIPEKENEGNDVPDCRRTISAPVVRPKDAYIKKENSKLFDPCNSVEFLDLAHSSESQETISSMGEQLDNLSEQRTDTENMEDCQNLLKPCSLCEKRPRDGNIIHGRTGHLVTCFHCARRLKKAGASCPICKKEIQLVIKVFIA
Target sequence (Q00987 whole entry, looked up): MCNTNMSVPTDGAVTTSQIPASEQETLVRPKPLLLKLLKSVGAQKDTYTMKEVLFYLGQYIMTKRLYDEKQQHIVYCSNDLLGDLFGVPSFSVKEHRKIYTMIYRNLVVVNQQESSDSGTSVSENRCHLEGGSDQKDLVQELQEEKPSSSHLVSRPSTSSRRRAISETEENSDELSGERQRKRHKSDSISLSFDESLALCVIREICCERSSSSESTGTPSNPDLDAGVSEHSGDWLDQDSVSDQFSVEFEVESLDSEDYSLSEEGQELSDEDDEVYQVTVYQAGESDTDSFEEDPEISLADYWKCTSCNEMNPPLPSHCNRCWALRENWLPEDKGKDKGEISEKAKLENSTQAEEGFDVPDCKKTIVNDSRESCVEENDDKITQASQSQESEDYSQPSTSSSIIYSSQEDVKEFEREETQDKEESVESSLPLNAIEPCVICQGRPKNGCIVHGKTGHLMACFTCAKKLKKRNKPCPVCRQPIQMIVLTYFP
Beta apoptosis = inhibitors of cytokine-induced beta cell apoptosis, primary screen, luminescence | INS-1E cytokine-induced death, ATP luminescence, 48 h; percent of positive-control rescue, neutral wells zero | protection from apoptosis, % (test concentration not listed) | 0.8% of 300,000 active | AID 435005, 2010;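 active = Every replicate reaches about 75%, or at least half do and their mean reaches it too, limit read from the data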;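 also: 0% = cytokine-treated negative control wells and 100% = positive control rescue; higher means more ATP so stronger rescue from cytokine killing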
PAX8 inh HTS = inhibitors of PAX8-driven TPO luciferase reporter, primary screen, RMG-I cells, single concentration; SteadyGlo, 24 h; inhibition, % at 12.6 µM; 1.2% of 360,000 active; AID 652154, 2013;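 active = mean replicate inhibition at least 60% with every replicate also reaching 60%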;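 also: luciferase light reporting Pax8 driven TPO promoter activity; plate controls were median of neutral control wells for no effect and mitoxantrone controls for full effect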
CSC inhib = cancer stem cell viability inhibitors, primary screen, luminescence. cancer stem cell-like cells viability. inhibition, % at 7.5 µM. 1.1% of 300,000 active; in the data active = inhibition above about 75%; tested in HMLE shEcad cells
Shn3 3UTR inh = reduction of Shn3 3'UTR firefly luciferase signal, primary screen, Schnurri-3 inhibitor project, cell-based, Clone20 osteoblasts, set 2 | Clone20 osteoblast Shn3 3'UTR firefly luciferase, 24 h | inhibition, % at 12.5 µM | 0.52% of 360,000 active | AID 588674, 2011;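 active = mean inhibition of at least 75% with every replicate also reaching 75%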;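 also: 0% = median of neutral control wells and 100% = pilot-screen positive control compound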
Gli-Sufu antag = Gli-Sufu pathway antagonists, primary screen, luciferase luminescence, Sufu-KO-LIGHT cells, uHTS | Sufu-KO-LIGHT fibroblasts, Gli luciferase reporter luminescence | inhibition, % at 5 µM | 0.74% of 340,000 active;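 active = inhibition above about 55%, limit read from the data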;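 also: 0% = DMSO-treated cells and 100% = wells with medium but no cells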
Mdm2-MdmX conf = Mdm2-MdmX complex disruptors, retested hits, confirmation, luminescence, single concentration; Mdm2-MdmX binding, luminescent assay; inhibition, % at 8 µM; AID 489028, 2010; shares compounds with Mdm2 MdmX PPI; 55% of 10,000 active; in the data active = inhibition above about 40%
FLuc counter = full-length luciferase signal inhibition, confirmation, counter-screen for Mdm2/MdmX interaction inhibitor project, cell-based, single concentration, SaOS-2 | shares compounds with Mdm2 MdmX PPI | SaOS-2 full-length luciferase counterscreen, luminescence | inhibition, % at 8 µM | 77% of 6,200 active;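 active = mean inhibition at 8 µM reaching about 37%, which flags the compound as non-specific, limit read from the data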;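 also: p53-null SaOS-2 cells with luciferase driven by a doxycycline-inducible promoter; compound on cells about two nights before reading with doxycycline added after day one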
Active calls of the source: *; · = no result shown.

SMILES	Mdm2 MdmX PPI	Beta apoptosis	PAX8 inh HTS	CSC inhib	Shn3 3UTR inh	Gli-Sufu antag	Mdm2-MdmX conf	FLuc counter
O=C(O)Cn1c(CCS(=O)(=O)c2ccc(Br)cc2)nc2ccccc21	-9.5	0.1	1.2	-12.3	2.2	-7.5	·	·
COCCN(C[C@H]1N[C@H](CO)[C@@H]1c1ccc(-c2ccc(F)cc2)cc1)C(C)=O	·	·	11.8	·	·	·	·	·
CCCNC(=O)N1C[C@@H]2[C@H](c3ccccc31)[C@@H](CO)N2Cc1ccccc1F	·	·	-1.9	·	·	·	·	·
CC(C)(C)C(=O)/C(=C/c1ccncc1)n1cncn1	100.3*	-35.6	69.7*	52.9	97.8*	21.7	100.0*	51.1*
CCCCCCCCn1c2c(c(=N)c3ccccc31)CCC2	85.1*	·	80.0*	·	91.5*	90.6*	85.7*	27.2
COC(=O)/C(=C\Nc1ccc(Cl)cc1Cl)NC(=O)c1ccc(OC)cc1	51.7*	29.1	16.9	70.5	4.1	-4.5	42.6*	69.6*
CC(=O)N1N=C(c2ccccc2)CC1c1cn(Cc2ccccc2)c2ccccc12 (stereo unspecified)	58.6*	9.0	21.8	52.5	58.9	7.4	50.9*	46.8*
CCn1nc([N+](=O)[O-])c(C(C#N)c2nc3cc(C(F)(F)F)ccc3s2)c(Cl)c1=O (stereo unspecified)	76.1*	14.4	·	112.3*	8.5	-3.4	72.4*	49.8*
CC(C)C#Cc1ccc([C@H]2[C@@H](C#N)N(C(=O)c3cccc(F)c3)[C@@H]2CO)cc1	·	·	-5.6	·	·	·	·	·
CCSC1(SCC)N=C(N)C2(C#N)C(c3ccccc3)NC3=C(CCC3)C12C#N (stereo unspecified)	42.0	-1.0	·	-6.8	0.9	3.6	·	·
C=CCSc1nsc(NC(=O)Nc2ccc(F)cc2)n1	91.3*	110.6*	-11.5	101.0*	55.0	39.3	89.0*	28.0
CCN(C[C@H]1N[C@@](Cc2ccccc2)(C(=O)OC)[C@H]2C(=O)N(Cc3ccccc3)C(=O)[C@@H]12)C(=O)Nc1ccc(F)cc1	36.7	·	-0.3	·	-4.7	-1.2	·	·
CCC(C(=O)O/N=C(\N)c1ccc(C)cc1)c1ccccc1 (stereo unspecified)	50.5*	-4.7	-22.3	·	-5.9	-8.8	17.6	·
CCCN1C2CCCC1CC(NC(=O)c1ccc(C(C)(C)C)cc1)C2 (stereo unspecified)	-14.9	-4.1	11.8	-2.7	-36.0	25.2	·	·
COc1ccc(CNC(=O)C(c2ccc(C)cc2)N(Cc2cccs2)C(=O)c2ccc3c(c2)OCCO3)cc1 (stereo unspecified)	75.1*	4.3	·	14.7	88.8*	0.3	75.1*	60.3*
O=C(CSc1nc2ccc(Nc3nc(N4CCOCC4)nc(N4CCOCC4)n3)cc2s1)Nc1ccccc1	·	·	-0.2	·	·	·	·	·
O=C(CC(F)(F)F)N1C[C@@H]2[C@H](c3ccccc31)[C@@H](CO)N2C(=O)C1CC1	·	·	-14.0	·	·	·	·	·
CCOc1ccc(NC(=O)CCCOc2cc(=O)n(C)c3ccccc23)cc1	51.6*	-2.9	-0.6	-8.9	-21.6	6.9	20.2	·
N#C[C@H]1[C@@H](c2ccc(C3=CCCC3)cc2)[C@H](CO)N1C(=O)NC1CCCCC1	·	·	2.9	·	·	·	·	·
CSc1nc2ccc3nc(NC(=O)c4ccc(C)cc4)sc3c2s1	61.3*	-4.1	-4.2	24.1	11.6	-10.7	26.3	·
O=C1OC(c2cc(Br)c(O)c(Br)c2)c2ccccc21 (stereo unspecified)	·	·	-18.7	·	14.5	2.8	·	·
Cc1sc(NC(=O)CSc2nnc(COc3ccc(Cl)cc3)n2C)c(C#N)c1C	51.8*	2.7	-24.6	6.0	14.9	7.4	34.0	·
O=C(CCl)N(Cc1cc(=O)[nH]c2ccccc12)c1ccccc1	100.3*	-16.6	53.2	45.0	3.3	-3.1	100.2*	52.8*
Brc1cc2c(cc1Br)OCCOCCOCCOCCO2	-7.4	-2.9	9.7	-7.0	0.2	12.1	·	·
CN(C)C(=O)CCc1ccc2c3c([nH]c2c1)[C@]1(CCc2ccccc2)[C@@H](C(=O)N2CCCCC2)C[C@H](CC(=O)NCc2ccco2)C(=O)N1CC3	97.8*	·	3.2	·	19.6	8.4	74.0*	51.4*
SMILES	Mdm2 MdmX PPI	Beta apoptosis	PAX8 inh HTS	CSC inhib	Shn3 3UTR inh	Gli-Sufu antag	Mdm2-MdmX conf	FLuc counter
CCCCn1c(=N)n(CC(O)c2ccccc2)c2ccccc21 (stereo unspecified)	-33.0	-6.0	-6.6	-3.1	30.2	15.3	·	·
Cc1ccc(-c2nc(NCCN3CCOCC3)c3ccccc3n2)cc1	-13.8	5.1	·	-42.1	13.7	11.1	·	·
c1ccc(CNc2nc(-c3cccs3)nc3ccccc23)nc1	-1.8	-4.1	23.8	-8.4	-18.3	5.4	·	·
COc1ccc2cc3cc(C(=O)Nc4ccccc4N4CCN(C)CC4)oc3nc2c1	100.6*	22.6	43.5	14.0	14.2	6.8	3.8	·
CC(C)C[C@H](NC(=O)c1[nH]cnc1C(=O)N[C@@H](Cc1ccccc1)C(=O)OC(C)(C)C)C(=O)OC(C)(C)C	79.5*	25.9	68.1*	0.4	-11.1	8.4	21.5	·
C[C@@H]1CN([C@H](C)CO)C(=O)c2cccc(NS(=O)(=O)c3ccc(F)cc3)c2O[C@@H]1CN(C)Cc1ccc(C(F)(F)F)cc1	·	·	7.6	·	·	·	·	·
CCOc1cc2nc(-c3ccc(OC)c(OC)c3)nc(N3CCOCC3)c2cc1OC	52.9*	5.2	·	12.5	·	-7.5	45.3*	82.7*
O=C(Nc1ccc2oc(=O)ccc2c1)c1ccc(-c2ccccc2[N+](=O)[O-])o1	62.0*	27.9	-1.5	14.9	44.1	-3.1	-7.5	·
O=C1C2C3C=CC(C3)C2C(=O)N1c1ccc(Cc2ccncc2)cc1 (stereo unspecified)	2.8	4.8	·	-0.9	39.8	-2.5	·	·
